Measured values: PubChem BioAssay (NCI)
Compounds without any hit were thinned out: in the full panel of roughly 83,000, 20% have a hit.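 Growth was measured after 48 h exposure to one concentration of compound in 96-well plates. Values under 10 count as active.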 Unmarked numbers belong to inactive results. The source made the active and inactive calls.

System: COLO 205 colon
Test: NCI-60 one-dose screen, 48 h (100 = growth as untreated, 0 = no growth, -100 = all killed)
Details: 10 µM unless noted
Procedure: Cells are grown in 96 well plates and exposed to the test compound for 48 hours. Compounds are tested at a single concentration, which is 10^-5 M for most compounds. The reported endpoint is percent growth (GI% or GIPRCNT), where numbers from 0 - 100% represent growth inhibition, and numbers from -100% - 0 represent cell death. For example, a value of 40 represents 60% growth inhibition. A value of 0 means no net growth occurred over the course of the experiment. A value of -40 indicates 40% of cells at the beginning of the experiment died by the end of the experiment. A value of -100 means all cells are dead at the end of the experiment.
NCI-60 Human Tumor Cell Lines Screen was performed using the standard one-dose NCI protocol, which is described in more detail at https://dtp.cancer.gov/discovery_development/nci-60/default.htm.
Compounds with GIPRCNT values below 10 were considered active. Activity score was based on GIPRCNT using the following formula: […]
Score is 0 for GIPRCNT values of 100 or above, 50 for GIPRCNT values of 0, and 100 for GIPRCNT values of -100.

| SMILES | growth |
| --- | --- |
| CCc1ccc(NC(=O)N[C@@H](Cc2cccc(F)c2)C(=O)N[C@@H]2C(=O)N3CCC[C@H]3C(=O)N3CCCC[C@H]3C(=O)N[C@@H](C)C(=O)N3C[C@H](C)C[C@H]3C(=O)O[C@H]2C)c(F)c1 | -26.4% (active) |
| C#CCOc1ccc(C(Nc2ccc(Cl)cc2)c2nnnn2C2CCCCC2)cc1 (stereo not given) | 97.9% |
| N#C/C(=C\c1ccc(Cl)cc1Cl)C(N)=O | 117% |
| CN(C)c1ccc(/C=N/Nc2nc(N/N=C/c3ccc(N(C)C)cc3)nc(N3CCOCC3)n2)cc1 | 108% |
| O=C1[C@@H]2Cc3c([nH]c4ccccc34)[C@H](c3c(Cl)cccc3Cl)N2C(=O)CN1C1CCN(Cc2c(F)cccc2F)CC1 | 90.6% |
| O=S(=O)(NC1CC2CCC1C2)c1ccc2c(c1)C(=NO)c1cc(S(=O)(=O)NC3CC4CCC3C4)ccc1-2 (stereo not given) | 85.5% |
| CCN(CC)c1ccc2cc(C(=O)NCCOCCOCCOCCn3cc(CCC(=O)Nc4ccc(C(=O)c5ccc(NC(=O)OC(C)(C)C)cc5)cc4)nn3)c(=O)oc2c1 | 38.2% |
| CN1CCN(c2nc(-c3cnc4ccccc4n3)cc3ccccc23)CC1 | -65.2% (active) |
| CCOC(=O)/C(F)=C/C1CC1C1CCCCC1 (stereo not given) | 110% |
| CC(=O)NC(C)(C)C(=O)N1CCC[C@H]1C(=O)NC(C)(C)C(=O)N[C@@H](C)C(=O)NC(C)(C)C(=O)NC(C)(C)C(=O)N[C@@H](CCC(N)=O)C(=O)NC(C)(C)C(=O)N[C@H](C(=O)NC(C)(C)C(=O)NCC(=O)N[C@@H](CC(C)C)C(=O)NC(C)(C)C(=O)N1CCC[C@H]1C(=O)N[C@H](C(=O)NC(C)(C)C(=O)NC(C)(C)C(=O)N[C@@H](CCC(N)=O)C(=O)N[C@@H](CCC(N)=O)C(=O)N[C@H](CO)Cc1ccccc1)C(C)C)C(C)C | -25.1% [4.25 µM] (active) |
| C=CCn1c(SCC(=O)Nc2cccc(C(=O)/C=C/c3ccc(C)cc3)c2)nc2ccccc2c1=O | 109% |
| COc1ccc(Cn2cc3c(c2-c2cc(OC)c(OC)c(OC)c2)CCCc2cnoc2-3)cc1 | -0.67% (active) |
| COc1cc(/C=N/n2cnc3oc(-c4ccccc4)cc3c2=N)cc(CN2CCOCC2)c1O | 82.4% |
| CCOC(=O)C1=C(C)Nc2nc3ccccc3n2C1c1cccc(Br)c1 (stereo not given) | 81.6% |
| Cn1c2ccccc2c2c3c(c4c5ccc(Br)cc5oc4c21)C(=O)N(O)C3=O | 86.7% |
| CCN1C(=O)N(CC)C2SC(N/N=C/c3cccs3)=NC21 (stereo not given) | -63% (active) |
| C(=C(\C1=NCCN1)n1cnc2ccccc21)/c1cccc2ccccc12 | 106% |
| C[C@@H]1C[C@H]2C(=O)OCC(NC(=O)[C@H](Cc3cc(F)cc(F)c3)NC(=O)Nc3ccc(Cl)cc3F)C(=O)N3CCC[C@H]3C(=O)N3CCCC[C@H]3C(=O)N[C@@H](C)C(=O)N2C1 (stereo not given in full) | -9.71% (active) |
| COc1ccc(-c2nnc(SCc3ccc(O)c4ncccc34)n2-c2ccccc2)cc1 | 68.6% |
| Cc1ccc(-c2csc(N/N=C/c3nc4ccccc4n3C3CC3)n2)cc1 | 8.64% (active) |

| SMILES | growth |
| --- | --- |
| C=CCn1c(SCC(=O)Nc2cccc(C(=O)/C=C/c3ccccc3Cl)c2)nc2ccccc2c1=O | 113% |
| Clc1ccccc1/C=C/c1nn2c(-c3ccncc3)nnc2s1 | 115% |
| O=C1Nc2ccc(Cl)cc2/C1=C/c1ccc(OCc2ccc(F)cc2)cc1 | 99.4% |
| O=C(CCCCCCN1CC(=O)N2[C@@H](c3cc(F)cc(F)c3)c3[nH]c4ccccc4c3C[C@H]2C1=O)NO | 53.1% |
| COC1=C(c2ccccc2)C(=O)C(OC)=C(c2ccccc2)C1=O | 108% |
| CC(C)(C)CC(C)(C)n1nnnc1C(Nc1ccccc1)c1cc2cccc3ccc4cccc1c4c32 (stereo not given) | 96.4% |
| O=C1Nc2cc(OC(F)(F)F)ccc2Oc2ccc(-c3ccnc(N4CC[C@H](O)C4)c3)cc21 | -42% (active) |
| CC1OC(O[C@@H]2[C@H](O)C(CO)OC(O[C@H]3COC(O[C@H]4CC[C@]5(C)[C@H]6CC[C@]78OC[C@@]9(CC[C@](C)(C=O)C[C@H]97)C(=O)C[C@@]8(C)[C@]6(C)CC[C@H]5C4(C)C)[C@@H](O)[C@@H]3O)[C@H]2OC2OC[C@@H](O)[C@@H](O)[C@@H]2O)[C@@H](O)[C@@H](O)[C@H]1O (stereo not given in full) | 92.6% |
| COc1ccc(N2CCN(C(=O)CSc3ccc(-c4nc5cc(C)c(C)cc5[nH]4)cn3)CC2)cc1 | 60.2% |
| CSc1ccc(/C(=N/N=C(N)N)c2ccccc2)cc1 | 0.455% (active) |
| C=C(C)[C@@H]1CC[C@]2(C(=O)ON)CC[C@]3(C)[C@H](CC[C@@H]4[C@@]5(C)C/C(=C/c6ccc(Br)cc6)C(=O)C(C)(C)[C@@H]5CC[C@]43C)[C@@H]12 | 88% |
| COc1ccc(C(=O)n2cc(C=O)c3ccccc32)cc1 | 114% |
| CCOC(=O)c1c(NCC(=O)Nc2cccc(Cl)c2)sc2c1CCCC2 | 101% |
| C/C(=N/Nc1nc(N/N=C(/C)c2ccc([N+](=O)[O-])cc2)nc(N2CCOCC2)n1)c1ccc([N+](=O)[O-])cc1 | 94.8% |
| O=C1Nc2ccc(Cl)cc2/C1=C/c1ccc(OCc2ccc(Br)cc2F)cc1 | 103% |
| CC(C)SC1=NC(=C(C(=N1)NC2=ClC=CC=C2)C#N)C3=CC=CC=C3 | 71.4% |
| O=C(N/N=C\c1ccc(Cl)cc1)c1ccc2nc(-c3ccc(Br)cc3)[nH]c2c1 | -33.4% (active) |
| CCC(=O)Nc1ccc(-c2nc(-c3cccc(O)c3)c(-c3ccnc(Br)c3)[nH]2)cc1 | 80.4% |
| COc1cc2c3c(n(CCCNC4CCCC4)c(=O)c2cc1OC)-c1cc2c(cc1C3=O)OCO2 | -89.9% (active) |
| CS(=O)(=O)c1ccc(-c2nn(-c3ccccc3)cc2/C=N/NC(=O)c2ccncc2)cc1 | 110% |
